Only some compounds are listed: those with a hit (about 1.7% of all), similar ones and a draw of the others.
GSTO1 counter = counter-screen for RBBP9 inhibitors: inhibitors of human GSTO1 | 300,000 compounds, 1.1% hits | P78417 | recombinant GSTO1, activity-based probe fluorescence polarization | inhibition, % at 5.96 µM;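 active = inhibition above the campaign mean inhibition plus 3 SD, cut at about 35% in these data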;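 also: 0% = GSTO1-1 with DMSO and 100% = wells lacking GSTO1-1 enzyme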
PAD4 inh = inhibitors of human PAD4; AID 485272; 330,000 compounds, 0.41% hits; recombinant PAD4, RCA probe fluorescence polarization; inhibition, % at 6.36 µM;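 active = percent inhibition above a cutoff equal to the mean of all tested compounds plus 3 SD, cut at about 15% in these data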;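 also: 0% = PAD4 with RCA probe and DMSO and 100% = probe without PAD4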
EBNA-1 inhibitor = blocks EBNA-1 binding to DNA. EBNA-1 DNA binding, fluorescence polarization. inhibition, % at 14.8 µM. 300,000 compounds, 0.34% hits. AID 1950; in the data active = inhibition above about 28%
LYPLA2 inh = counter-screen for PME1 inhibitors: inhibitors of human LYPLA2 | O95372 | recombinant LYPLA2, FP-Rh probe fluorescence polarization | inhibition, % at 5.9 µM | 320,000 compounds, 0.38% hits | AID 2177;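 active = inhibition above the screen-wide mean plus 3 SD, limit set per campaign, cut at about 26% in these data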;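 also: 0% = LYPLA2 with DMSO and 100% = wells lacking LYPLA2 enzyme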
ZTA counter = blocks Epstein-Barr virus ZTA, an EBNA-1 counter-screen; ZTA-DNA binding, fluorescence polarization; inhibition, % at 11 µM; 320,000 compounds, 0.15% hits; AID 2234; in the data active = inhibition above about 33%
Target sequence (P03206 whole entry, looked up): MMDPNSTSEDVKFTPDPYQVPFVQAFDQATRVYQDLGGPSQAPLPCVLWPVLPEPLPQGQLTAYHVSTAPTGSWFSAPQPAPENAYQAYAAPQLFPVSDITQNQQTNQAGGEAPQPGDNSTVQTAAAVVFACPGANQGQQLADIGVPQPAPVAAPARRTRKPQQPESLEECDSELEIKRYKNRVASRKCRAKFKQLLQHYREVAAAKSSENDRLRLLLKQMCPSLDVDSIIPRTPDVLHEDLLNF
LYPLA1 inh = LYPLA1 (human) inhibition in PME1 counter-screen; O75608; recombinant LYPLA1, FP-Rh probe fluorescence polarization; inhibition, % at 5.9 µM; 320,000 compounds, 0.16% hits;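 active = inhibition above the mean of all tested compounds plus 3 SD, set per campaign, cut at about 14% in these data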;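 also: inhibitors block serine hydrolase probe labeling of LYPLA1 so polarization falls; 0% = enzyme with DMSO and 100% = wells lacking LYPLA1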
Target sequence (O75608 whole entry, looked up): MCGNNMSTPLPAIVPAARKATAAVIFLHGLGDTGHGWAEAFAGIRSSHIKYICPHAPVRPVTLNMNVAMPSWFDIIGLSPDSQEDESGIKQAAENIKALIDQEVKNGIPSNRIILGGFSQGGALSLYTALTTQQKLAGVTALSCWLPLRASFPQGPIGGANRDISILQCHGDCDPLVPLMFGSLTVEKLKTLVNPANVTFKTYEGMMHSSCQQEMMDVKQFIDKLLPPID
PAD4 FP conf = PAD4 (human) inhibition, confirmed. shares compounds with PAD4 inh. recombinant PAD4, RCA probe fluorescence polarization. inhibition, % at 6.36 µM. 1,200 compounds, 28% hits. AID 488796;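 active = mean inhibition across replicates above the hit cutoff set by the earlier primary screen, cut at about 15% in these data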;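 also: inhibitors block active-site labeling by the probe so polarization falls; 0% = PAD4 with probe and DMSO and 100% = probe without PAD4 enzyme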
The depositor's hits bear a star; . = no result shown; + = active, no number.

SMILES | GSTO1 counter | PAD4 inh | EBNA-1 inhibitor | LYPLA2 inh | ZTA counter | LYPLA1 inh | PAD4 FP conf
COC(=O)c1cccc(NC(=O)CCc2c(C)noc2C)c1 | . | 31* | . | 0 | 8 | -2 | 0
O=C(Cc1ccc(Cl)c(Cl)c1)N1CCOCC1 | -5 | -6 | -10 | -1 | 3 | 1 | .
O=C(Nc1ccc2c(c1)nc1n2CCN(Cc2ccccc2)C1)c1cccs1 | -11 | -7 | 4 | -3 | -19 | -10 | .
COc1ccc(C2=NNC(=Nc3cc(S(=O)(=O)N(C)C)ccc3C)SC2)c(OC)c1 | 12 | 18* | -3 | 2 | 16 | -1 | 12
Cc1noc(C)c1C(=O)N1CCN(S(=O)(=O)c2cccc(Cl)c2Cl)CC1 | 8 | -2 | 1 | -2 | -11 | 0 | .
CCc1cccc(NS(=O)(=O)c2ccc3c(c2)CCC(=O)N3)c1 | 2 | 16* | -2 | -9 | -1 | -5 | -4
CCCC(=O)N(Cc1cc(=O)[nH]c2ccccc12)c1cccc(C)c1 | -5 | 22* | 7 | 0 | -3 | -4 | 49*
O=C(O)CCCC(=O)N1CCc2cc(S(=O)(=O)NCc3ccc(F)cc3)ccc21 | -4 | 1 | -5 | -1 | -21 | -1 | .
N#CC1(C#N)C(c2ccccc2)OC23CCCCC2C1(C#N)C(=N)O3 (stereo not drawn) | 29 | 12 | 0 | 4 | 3 | 9 | .
Cc1ccc(C(C)c2c(C)c([N+](=O)[O-])cc(C)c2[N+](=O)[O-])cn1 (stereo not drawn) | 3 | -1 | 7 | 5 | -19 | 1 | .
COc1ccccc1C1CC(c2cccs2)=Nc2ccccc2S1 (stereo not drawn) | 1 | 23* | 5 | -1 | 2 | 0 | 2
COCCOC(=O)C(C#N)c1nc2ccccc2nc1N1CCCC1 (stereo not drawn) | 5 | 18* | 1 | -5 | 21 | -2 | 9
O=[N+]([O-])c1ccccc1NCCNS(=O)(=O)c1ccc(Cl)cc1 | 3 | -10 | -2 | 4 | 6 | -2 | .
Cc1cc(=O)n(C2CCS(=O)(=O)C2)[nH]1 (stereo not drawn) | 74* | 80* | -15 | -4 | -1 | -1 | 3
Cc1ccc(OCC(=O)NC(=S)Nc2cccc(NC(=O)c3ccc(Cl)cc3Cl)c2)cc1 | 0 | -3 | 20 | -7 | -15 | 0 | .
COc1ccc(S(=O)(=O)Nc2cc3c4c(c2)CCN4C(=O)CC3)cc1OC | -16 | -7 | 1 | 1 | 4 | -1 | .
CC(=O)Nc1ccc(S(=O)(=O)NCc2ccc3c(c2)cc(C)n3C)cc1 | 1 | 16* | -1 | 3 | -6 | 13 | 7
Cc1cc(NC(=O)CCC(=O)N(c2cccnc2)C(C(=O)NC2CCCC2)c2ccccc2F)no1 (stereo not drawn) | 2 | 1 | 11 | 3 | 20 | 1 | .
CC1CN(c2ccc(NC(=S)Nc3ccc(N4CC(C)OC(C)C4)cc3)cc2)CC(C)O1 (stereo not drawn) | 12 | 20* | -3 | 5 | 9 | 1 | 7
Cn1c(SCC(=O)N/N=C/C=C/c2ccco2)nc2ccccc21 | 8 | 52* | 1 | 2 | 11 | 1 | 2
CCOC(=O)C(Nc1ccc2ccccc2c1)C(=O)OCC | 8 | 21* | -6 | -1 | 4 | 1 | -1
Cc1ccc(NC2=C(NCCO)C(=O)c3ccccc3C2=O)cc1 | 49* | 40* | -9 | -3 | -2 | -6 | -4
O=C1/C(=C/c2cccs2)SC(=S)N1NS(=O)(=O)c1ccccc1 | 25 | -4 | 4 | -6 | 3 | -1 | .
CCn1cc(C(=O)NCCC(=O)OC)c(=O)c2cc3c(cc21)OCO3 | 0 | 0 | 9 | 2 | 10 | 0 | .
C=CCn1c(SCC(=O)O)nc2sc(CC)cc2c1=O | -2 | -2 | -7 | -5 | -24 | 1 | .
SMILES | GSTO1 counter | PAD4 inh | EBNA-1 inhibitor | LYPLA2 inh | ZTA counter | LYPLA1 inh | PAD4 FP conf
Fc1ccc(C[n+]2csc3ccccc32)cc1 | 9 | 21* | 4 | 2 | -5 | 0 | 34*
CN1CCN(c2nc3nonc3nc2N2CCN(C)CC2)CC1 | 12 | 21* | -9 | 6 | 6 | 6 | 6
COc1cc(OC)c(OC)cc1/C=N/NC(=O)c1ccc2nc[nH]c2c1 | -10 | 16* | 7 | 2 | 2 | -2 | 1
CCOC(=O)c1c(N2C(=O)CC(Sc3ccccc3C(=O)O)C2=O)sc(C)c1C (stereo not drawn) | 4 | 17* | 10 | -1 | 10 | 2 | 15
COc1ccc(S(=O)(=O)N2CCCC(C(=O)NC3CC3)C2)cc1Cl (stereo not drawn) | 5 | 3 | 16 | 1 | 20 | -1 | .
O=C(COc1ccc2ccccc2c1)NNC(=O)Cc1cccc2ccccc12 | 13 | -5 | 9 | -11 | 13 | -4 | .
O=C(O)CCC(=O)c1ccc(-c2ccccc2)cc1 | -1 | 172* | 1 | -2 | 17 | 0 | 16*
Cc1noc(C)c1NC(=O)N(C)C[C@H]1Oc2ccc(NC(=O)Cc3ccccc3)cc2C(=O)N([C@H](C)CO)C[C@@H]1C | . | -2 | . | . | . | . | .
COc1ccccc1NC(=O)c1ccc2c(O)c(S(=O)(=O)c3ccccc3)c(=O)[nH]c2c1 | -12 | 3 | 10 | 5 | -8 | 1 | .
COc1ccc(CN2CCCC(C(=O)c3cccc(C(F)(F)F)c3)C2)cc1O (stereo not drawn) | -5 | 1 | -2 | 4 | -8 | -2 | .
CCc1nnc(N/N=C/c2c(C)[nH]c3ccccc23)n1N | 52* | 30* | -1 | -2 | 6 | 1 | 7
Cc1c(C(=O)N2CCCCC2)c(S(=O)(=O)N2CCN(c3ccc(F)cc3)CC2)c(C)n1C | -3 | 6 | -7 | 10 | -9 | 0 | .
COC(=O)c1cc(C(=O)N2CCN(C(=O)c3ccco3)CC2)cc([N+](=O)[O-])c1 | 9 | 2 | 8 | 8 | 18 | -1 | .
Cc1c(C(=O)NNC(=O)c2ccccc2O)oc2ccc(Br)cc12 | -6 | -5 | 13 | -10 | 2 | -5 | .
CC(CCc1ccccc1)NC(=O)CNC(=O)COc1ccccc1 (stereo not drawn) | 11 | 30* | 11 | 10 | -10 | -3 | -2
CC(=O)Nc1ccc(S(=O)(=O)N2CCN(Cc3ccncc3)CC2)cc1 | -5 | -3 | -4 | 2 | -18 | 4 | .
COc1cccc(S(=O)(=O)NCc2ccc(C(=O)N3CCN(c4ccccc4)CC3)cc2)c1 | 0 | 0 | -4 | 20 | -1 | 2 | .
Cc1cc(C)cc(OCC(=O)NNC(=O)C2CCCO2)c1 (stereo not drawn) | 7 | -5 | 6 | -5 | 12 | -2 | .
CCCSc1ccc(-c2nn(-c3ccccc3)cc2/C=C(/C#N)C(=O)NCCCOC)cc1 | 7 | 6 | -4 | 0 | 5 | -3 | .
